Assay outcomes: PubChem BioAssay, several laboratories
An excerpt weighted towards active compounds, which were near 1.8% of everything screened.
VHR inh abs: inhibitors of human VHR1 phosphatase (DUSP3); P51452; recombinant VHR phosphatase, pNPP absorbance; inhibition, % at 13.3 µM; 290,000 tested, 0.52% active; in the data active = inhibition above about 50%
RN4220 kill: kills Staphylococcus aureus RN4220; 330,000 tested, 0.33% active; S. aureus RN4220 growth, OD600, 16 h; inhibition, % (no concentration beside the values); in the data active = inhibition above about 85%
ugtP null kill: kills S. aureus RN4220 lacking UgtP; S. aureus RN4220 ugtP deletion, OD600 growth, 16 h; growth inhibition, % (no concentration beside the values); 330,000 tested, 0.54% active; in the data active = growth inhibition above about 68%
PrPC surface inh: inhibitors of human cell surface prion protein PrPC; TR-FRET read-out; P04156; AID 720596; 370,000 tested, 0.43% active; inhibition, % at 13.8 µM; in the data active = inhibition above about 24%
PfHsp40 rescue: rescue of PfHsp40-mediated yeast toxicity; S. cerevisiae expressing PfHsp40, growth rescue, ATP luminescence; growth rescue, % at 12.5 µM; 340,000 tested, 0.68% active; AID 504582; in the data active = growth rescue above about 28%, passing the limit was not always enough; inconclusive = no clear call, values can overlap the other calls;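 note: yeast W303a lacking pdr1 and pdr3 grown in galactose medium; growth measured after three days at 30 °C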
PrPC TRFRET cf: cell surface PrPC inhibition, TR-FRET confirmation; shares compounds with PrPC surface inh; cell surface PrPC level; inhibition, % at 13.8 µM; 1,500 tested, 65% active; AID 743200; in the data active = inhibition above about 25%
LD9 cytotox: LD9 cell cytotoxicity, PrPc inhibitor counter-screen. shares compounds with PrPC surface inh. LD9 cells cytotoxicity, luminescence viability. inhibition, % at 13.8 µM. 1,500 tested, 29% active. AID 743201; in the data active = inhibition above about 9.5%
Numbers stand for hits; i = inactive; ? = inconclusive; nt = no result given; ! = a repeat was not active.

SMILES	VHR inh abs	RN4220 kill	ugtP null kill	PrPC surface inh	PfHsp40 rescue	PrPC TRFRET cf	LD9 cytotox
COc1cccc(/C=C2\SC(=S)N(CC(=O)N(C)C3CCS(=O)(=O)C3)C2=O)c1 (stereo not given)	i	i	i	i	i	nt	nt
Cc1cnc(C(=O)N2CCN(S(=O)(=O)c3cc(C(F)(F)F)cc(C(F)(F)F)c3)CC2)cn1	nt	i	i	i	i	nt	nt
CC1=Nc2ccc(C)cc2/C1=C/c1c(N)n2oc(C)cc2nc1=O	i	i	i	46!	i	i	i
CC(C)C[C@@]12C(=O)N(c3cccc(Cl)c3)C(=O)N1C(c1ccc(Cl)cc1)C1C(=O)N(C3CCCCC3)C(=O)C12 (stereo not given in full)	nt	i	i	nt	nt	nt	nt
Cc1cccc(NC(=O)CSc2ncnc3sc(C)c(C)c23)n1	i	i	i	27	i	42	i
COC(=O)CSc1nc(-c2ccccc2)nc2ccccc12	i	i	i	105.8	i	112.8	i
O=C(Nc1ccncc1)c1cccc(S(=O)(=O)N2CCc3ccccc32)c1	nt	i	i	25	i	25	13
CCOc1ccc(N(C)S(=O)(=O)c2ccc(C)c(C(=O)N3CCN(Cc4ccc5c(c4)OCO5)CC3)c2)cc1	nt	i	i	25	i	i	i
O=C(N/N=C/c1ccc(O)cc1O)c1ccc(CN2C(=O)c3cccc4cccc2c34)cc1	i	nt	nt	31	i	29	19
CC(CCC(=O)O)C1CCC2C3C(O)CC4CC(O)CC[C@]4(C)C3CC(O)[C@]12C (stereo not given in full)	nt	i	i	nt	nt	nt	nt
CCOC(=S)NC(=O)c1sc2ccccc2c1Cl	i	i	i	45.0	i	33.8	i
CC(C)(C)c1ccc(NC(=O)COc2ccc(-n3ccnc3)cc2)cc1	i	i	i	28	i	i	12
NC(c1csc(Nc2ccc(C(=O)c3ccccc3)cc2)n1)C1CCCCC1 (stereo not given)	nt	nt	nt	38	nt	41	i
COc1ccc(OCC(O)Cn2cnc(-c3ccc(Br)cc3)c2)cc1 (stereo not given)	i	i	i	i	i	nt	nt
COc1ccc2[nH]c3c(NCCC4=CCCCC4)ncnc3c2c1	i	i	i	41	i	40	22
Cc1cc(NN=Cc2ccccc2O)c2ccccc2n1	nt	i	i	nt	nt	nt	nt
O=C(NN=Cc1cccc(OCc2ccccc2)c1)c1ccc(Br)cc1	nt	i	i	nt	nt	nt	nt
CN(C)C1=NCC(Cc2ccccc2)N1CCc1cccc(F)c1 (stereo not given)	nt	i	i	nt	nt	nt	nt
CCOc1ccccc1OCCn1ncc2ccc(OC)c(OC)c2c1=O	i	i	i	i	i	nt	nt
CCn1c(C)nc2cc(C(=O)NN=C(C)c3ccc(OC)cc3O)ccc21	nt	i	i	nt	nt	nt	nt
O=C(NN=Cc1cccc(O)c1)c1cc2c(ccc3ccccc32)o1	nt	i	i	nt	nt	nt	nt
CC(=NNC(=O)C1CC1)c1ccc(N2CCOCC2)cc1	nt	i	i	nt	nt	nt	nt
O=C(NN=Cc1ccccc1O)C1SCCCS1	nt	i	i	nt	nt	nt	nt
O=C(OCC(=O)C12CC3CC(CC(C3)C1)C2)c1ccc(CO)cc1	nt	i	i	i	i	nt	nt
CC(C)CC(NC(=O)c1ccc(Cl)cc1)C(=O)OCC(=O)c1ccc2c(c1)NC(=O)CO2 (stereo not given)	i	i	i	40	i	53	84
SMILES	VHR inh abs	RN4220 kill	ugtP null kill	PrPC surface inh	PfHsp40 rescue	PrPC TRFRET cf	LD9 cytotox
Cc1cc(C=NNC(=O)CC2(C)OCCO2)c(C)n1-c1ccc(Cl)c(Cl)c1	nt	i	i	nt	nt	nt	nt
COC(=O)C1CCC(C)C(c2ccc(C)cc2)N1C(=O)c1ccc(C=NOC(C)c2cn(C(CO)Cc3ccccc3)nn2)cc1 (stereo not given)	nt	i	i	nt	nt	nt	nt
CN(CC(=O)Nc1cccc(S(=O)(=O)N2CCOCC2)c1)CC(=O)Nc1ccc(Cl)c(C(F)(F)F)c1	nt	i	i	24.6	i	i	i
Cc1ccc(C(C)C)c(OCc2ccc(C(=O)N/N=C/c3ccc(O)c(O)c3)cc2)c1	i	nt	nt	27.8	i	40.6	11.1
COc1ccccc1Cn1c(=S)[nH]c2ccc(F)cc2c1=O	i	i	i	108	i	131	i
CCCCC(=O)NC(c1ccccc1OC)c1ccc2cccnc2c1O (stereo not given)	i	i	i	40.5	i	30.7	27.4
CCCCCCC(=O)NNC(=O)c1c(O)c2ccccc2n(CCC)c1=O	i	i	i	i	i	nt	nt
c1ccc2sc(Nc3nc4cc5c(cc4s3)OCO5)nc2c1	i	i	i	80	i	63	i
CCCCCCCn1c2c(c(=N)c3ccccc31)CCC2	i	i	88.7	29.9	i	31.1	15.5
O=[N+]([O-])c1cccc(N=Nc2ccc(O)cc2O)c1	nt	i	i	i	i	nt	nt
O=C1/C(=C\c2cccc(O)c2O)SC(=S)N1Cc1ccccc1	i	nt	nt	i	i	nt	nt
Cc1cccc(NC(=O)Cn2cc(C(=O)C3CC3)c3ccccc32)c1C	i	i	i	31.3	i	i	22.0
CC(Cc1cccs1)NC(=O)Nc1ccc(Cl)cc1 (stereo not given)	i	nt	nt	i	i	nt	nt
O=C(NC(=S)NCCO)c1sc2ccccc2c1Cl	i	i	i	77.5	i	79.8	i
COc1ccc(-c2oc(N=CN3CCOCC3)c(C#N)c2-c2ccc(OC)cc2)cc1	nt	i	i	nt	nt	nt	nt
Cc1[nH]nc(-c2ccc(O)cc2O)c1Oc1ccccc1	i	i	i	i	i	nt	nt
COc1ccc(C(C)=O)cc1CSc1nnc(-c2ccc(Cl)cc2)n1-c1ccccc1	i	i	i	56.1	i	i	i
CNc1c2cccc(C)c2nc2c(C(=O)NCCN(C)C)cccc12	nt	nt	nt	29	i	62	59
COc1cccc(NC(=O)Nc2nc(SC)ns2)c1	i	i	i	i	i	nt	nt
CCCCC(=O)NC(c1ccc(N(C)C)cc1)c1ccc2cccnc2c1O (stereo not given)	i	nt	nt	27.4	508.7	24.7	16.2
C[C@@]12C(=O)N(c3cccc(Br)c3)C(=O)N1C(c1ccc(Cl)cc1)C1C(=O)N(C3CCCCC3)C(=O)C12 (stereo not given in full)	nt	i	i	nt	nt	nt	nt
Cc1ccc(C(C)C)c(OCc2ccc(C(=O)N/N=C/c3cccc(O)c3O)cc2)c1	i	nt	nt	42.7	i	28.6	19.5
CCN1/C(=C/C=C/c2oc3ccc(-c4ccccc4)cc3[n+]2CC)Oc2ccc(-c3ccccc3)cc21	i	97	100	43	129	56	64
COc1ccc(Cl)cc1-c1n[nH]c(=S)n1C1CCCCC1	i	i	i	i	i	nt	nt
Cc1sc2ncnc(SCC(=O)NC(=O)c3cccn3C)c2c1C	i	i	i	31	i	77	i
COc1ccc(CC(=O)NN=C(C)CC(=O)N(C)c2ccccc2)cc1	nt	i	i	nt	nt	nt	nt
Cc1ccc(N2C(=O)C(=CN3CCN(C(=O)c4ccco4)CC3)C(=O)NC2=S)cc1C	nt	i	i	nt	nt	nt	nt
O=C1C=CC(O)(c2cc(=O)c3c(O)cc(O)cc3o2)C=C1	i	nt	nt	82	i	77	59
